The list is not random: actives were taken first. Their share in the collection is about 1.6%.
KCNQ2 inh: rat KCNQ2 potassium channel inhibitors, primary screen, cell-based, CHO-K1, FluxOR thallium flux, B-score | 310,000 tested, 1.1% active | 20 min; active compounds read low | Potassium voltage-gated channel subfamily KQT member 2 (Rattus norvegicus), O88943 | B-score at 10 µM;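 active means fluorescence ratio B-score at most minus 3 library SDs, with starting brightness B-score within 2 library SDs, cut at about -5.5 in these data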
Target sequence (O88943 whole entry, looked up): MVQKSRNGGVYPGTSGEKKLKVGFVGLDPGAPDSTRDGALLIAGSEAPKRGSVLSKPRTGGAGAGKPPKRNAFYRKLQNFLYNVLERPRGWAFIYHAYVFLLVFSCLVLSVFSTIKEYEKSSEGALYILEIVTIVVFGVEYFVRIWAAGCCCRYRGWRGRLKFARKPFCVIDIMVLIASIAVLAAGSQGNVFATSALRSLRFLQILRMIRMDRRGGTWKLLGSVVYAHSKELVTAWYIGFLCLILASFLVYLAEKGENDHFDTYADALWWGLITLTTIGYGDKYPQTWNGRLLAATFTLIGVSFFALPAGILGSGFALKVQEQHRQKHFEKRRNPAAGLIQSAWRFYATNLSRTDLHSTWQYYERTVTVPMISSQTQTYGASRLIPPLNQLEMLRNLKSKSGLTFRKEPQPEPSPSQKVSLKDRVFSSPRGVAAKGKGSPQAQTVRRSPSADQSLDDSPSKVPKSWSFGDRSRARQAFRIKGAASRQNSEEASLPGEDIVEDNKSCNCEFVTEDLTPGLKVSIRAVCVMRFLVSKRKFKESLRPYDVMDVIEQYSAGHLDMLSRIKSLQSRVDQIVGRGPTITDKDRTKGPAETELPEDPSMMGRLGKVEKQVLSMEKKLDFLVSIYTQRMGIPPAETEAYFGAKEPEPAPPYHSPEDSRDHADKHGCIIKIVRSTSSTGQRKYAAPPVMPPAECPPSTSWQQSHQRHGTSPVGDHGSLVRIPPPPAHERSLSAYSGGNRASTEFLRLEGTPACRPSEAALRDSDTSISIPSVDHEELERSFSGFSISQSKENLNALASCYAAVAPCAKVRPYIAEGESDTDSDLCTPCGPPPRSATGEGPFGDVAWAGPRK
KCNQ2 pot: potentiators of rat KCNQ2 potassium channel. CHO-K1 KCNQ2, FluxOR thallium flux fluorescence; active compounds read high. B-score at 10 µM. 310,000 tested, 0.54% active. AID 2239, 2010;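 active means fluorescence ratio B-score at least 3 SD of library B-scores, with initial fluorescence B-score within 3 of them, cut at about 5.3 in these data; same plate scores as AID 2156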;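 further: B-score of peak minus minimum over baseline fluorescence ratio after K+ and Tl+ stimulus; positive B-score means potentiation of KCNQ2 with more thallium influx and brighter signal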
Kir21 confirm: mouse Kir2.1 channel blockers, retest, confirmation, cell-based, FluxOR thallium flux, duplicate. AID 2032, 2009. shares compounds with KCNQ2 pot. 2,300 tested, 41% active. Tl flux remaining, % of negative control (active compounds read low), % at 10 µM. Kir2.1-expressing cells, FluxOR thallium flux fluorescence; active compounds read low;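 active means Primary-screen hit whose thallium flux fell at least 3 control SD below untreated wells in both duplicates, with normal baseline fluorescence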
HEK293 ctr: alters thallium flux in parental HEK293 cells, Kir2.1 counter-screen; shares compounds with KCNQ2 pot; FluxOR thallium flux fluorescence; 0% = unstimulated blank wells; FluxOR signal as % of negative control (100 = no effect), % at 10 µM; 2,300 tested, 19% active; AID 2105;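 active means dye signal at least 3 control SD above or below untreated wells in both duplicates, raw fluorescence within 3, either direction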;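 further: percent is based on the flux ratio of peak minus minimum fluorescence over baseline F0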
CHO-K1 ctr: nonspecific thallium flux increase in parental CHO-K1, confirmation, counter-screen for KCNQ2 potentiator project, cell-based, FluxOR thallium flux, duplicate | shares compounds with KCNQ2 pot | parental CHO-K1 cells, FluxOR thallium flux fluorescence; zero = vehicle mean+3SD, 100% = vehicle-minus-blank window | activity increase over 3SD of controls, % at 10 µM | 1,200 tested, 43% active;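 active means signal rise of at least 3 SD above the untreated control mean, in both duplicate wells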;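 further: counter screen of KCNQ2 potentiator hits so any rise reflects channel-independent effects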
KCNQ1 pot spec: human KCNQ1 channel potentiation off-target, confirmation, selectivity assay for KCNQ2 potentiator project, cell-based, CHO, FluxOR thallium flux; 1,200 tested, 28% active; AID 2283, 2010; shares compounds with KCNQ2 pot; activation over 3SD threshold, % at 10 µM; CHO KCNQ1 stable, FluxOR thallium flux fluorescence; beyond 3SD, as % of vehicle-control signal;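 active means fluorescence ratio rise of at least 3 SD of vehicle wells above their mean, in both replicate wells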
KCNQ2 pot conf: rat KCNQ2 channel potentiators, confirmation, cell-based, CHO, FluxOR thallium flux, duplicate; shares compounds with KCNQ2 pot; CHO-KCNQ2 cells, FluxOR thallium flux fluorescence; potentiation, less the hit threshold, % at 10 µM; 1,200 tested, 68% active; AID 2287, 2010;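 active means fluorescence ratio rising 3 SD or more over the vehicle control mean in both replicates, plus primary screen hit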;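 further: peak minus minimum thallium fluorescence divided by baseline after K/Tl stimulus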
Kir21 spec: mouse Kir2.1 channel activation off-target, confirmation, selectivity assay for KCNQ2 potentiator project, cell-based, HEK293, FluxOR thallium flux. AID 2345, 2010. 1,200 tested, 2% active. HEK293 Kir2.1, FluxOR thallium flux fluorescence. shares compounds with KCNQ2 pot. activity over 3SD threshold, % at 10 µM;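 active means fluorescence ratio rise of at least 3 SD above the vehicle-control mean, seen in both replicates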
KCNQ2 W236L MoA: potentiators of retigabine-insensitive KCNQ2 W236L, mechanism study for KCNQ2 potentiator project, cell-based, rat KCNQ2 W236L, CHO, automated patch clamp; shares compounds with KCNQ2 pot; automated patch clamp current; current increase over 3SD of negative controls (%), active compounds read high, % at 25 µM; 940 tested, 10% active; AID 2558, 2010;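 active means current increase at least 3 SD of the untreated controls above them in both duplicate recordings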
A number is an active result; . = inactive; / = not tested or not shown.

SMILES | KCNQ2 inh | KCNQ2 pot | Kir21 confirm | HEK293 ctr | others
Cc1onc(-c2c(Cl)cccc2Cl)c1C(O)c1ccccc1 (configuration not stated) | . | . | / | /
O=C(COc1cccc2ccccc12)Nc1cc(Cl)ccc1C(=O)O | . | . | / | /
O=C(Nc1cccc(-c2csc(Nc3cccc(C(F)(F)F)c3)n2)c1)c1ccccc1 | . | . | / | /
COc1ccc(C(C(=O)NC2CCCC2)N(C(=O)c2snc(-c3ccc(F)cc3)c2N)c2ccc(F)cc2)cc1 (configuration not stated) | . | / | / | /
CCOc1ccc(CN2CCC(Cc3ccccc3)CC2)cc1 | . | . | 41.0% | .
CCCOc1ccc(-c2c(C(=O)N/N=C(\C)c3ccncc3)nnn2-c2nonc2N)cc1 | . | . | / | /
COc1ccc(C(C(=O)NC2CCCC2)N(Cc2cccnc2)C(=O)c2snc(C(N)=O)c2N)cc1OC (configuration not stated) | . | . | / | /
Cc1ccc(C(=O)N2CCN(Cc3ccc4c(c3)OCO4)CC2)o1 | . | . | / | /
CCOCc1cn(CC(=O)c2ccc([N+](=O)[O-])cc2)c(C)nc1=N | . | / | . | .
N#Cc1nc(Cc2cccc3ccccc23)oc1N1CCOCC1 | . | . | / | /
Cc1cc(N2CCCCC2)nc(NCc2ccccc2)n1 | . | . | 48% | .
Cc1cc(C(=O)C[N+]2(C)CCOCC2)c(C)n1-c1ccc(Br)cc1 | . | . | / | /
CC1C=CCC2C(=O)N(c3cccc(C(=O)Nc4ccc(F)cc4)c3)C(=O)C12 (configuration not stated) | . | / | / | /
O=C(NCCc1ccc(Cl)cc1Cl)c1cncc(Br)c1 | . | / | / | /
COc1ccc(-c2nc(NC(=O)c3n[nH]c(=O)c4ccccc34)sc2C)cc1 | . | / | / | /
Fc1cccc2sc(Nc3nnc(-c4ccco4)o3)nc12 | . | 15.8 | . | 310.0% | CHO-K1 ctr=130.0;KCNQ1 pot spec=.;KCNQ2 pot conf=44.6;Kir21 spec=.;KCNQ2 W236L MoA=.
CCOC(=O)CC1C(=O)NCCN1c1nc2ccc(C)cn2c(=O)c1/C=C1\SC(=S)N(CC(C)C)C1=O (configuration not stated) | . | / | / | /
CCOc1ccc(CNC(=O)c2ccccc2NC(=O)C2=CSCCO2)cc1 | . | . | / | /
CCc1ccc(C(C)NC(=O)C2CCCC2)cc1 (configuration not stated) | . | 12 | . | . | CHO-K1 ctr=9.3;KCNQ1 pot spec=.;KCNQ2 pot conf=18;Kir21 spec=.;KCNQ2 W236L MoA=.
CC[C@@H](C)[C@H](CN[C@H](CNC)C(C)C)NC[C@@H](C)c1ccc(CC(C)C)cc1 | . | / | 26% | .
CCOc1ccc2[nH]c(=O)c(C(c3nnnn3Cc3ccco3)N3CCC(C)CC3)cc2c1 (configuration not stated) | . | . | / | /
O=C(Oc1ccc(=O)n(-c2ccccc2)n1)c1ccccc1 | . | / | 61% | .
CCCN(Cc1ccccc1)C(=S)NC(=O)c1ccccc1[N+](=O)[O-] | . | 13 | . | 450% | CHO-K1 ctr=5.8;KCNQ1 pot spec=.;KCNQ2 pot conf=60;Kir21 spec=.;KCNQ2 W236L MoA=.
COc1ccccc1NC(=O)/C(C#N)=C/c1cccnc1 | . | / | / | /
CCc1nc2ccccc2c(C(=O)OCC(=O)C(C)(C)C)c1C | . | . | / | /
SMILES | KCNQ2 inh | KCNQ2 pot | Kir21 confirm | HEK293 ctr | others
CC1=C(C(=O)NC(C)c2ccccc2)C2(CCC(C)CC2)OC1=O (configuration not stated) | . | / | / | /
Cc1ccc(C(=O)Sc2cccccc2=O)cc1 | . | 11 | / | / | CHO-K1 ctr=.;KCNQ1 pot spec=.;KCNQ2 pot conf=85;Kir21 spec=.;KCNQ2 W236L MoA=.
O=C(O)C1CCN(C(=O)c2ccccc2N2C(=O)[C@@H]3Cc4c([nH]c5ccccc45)C(c4cccc(Cl)c4)N3C2=O)CC1 (some centres not stated) | . | . | / | /
Oc1c(Cl)cc(Cl)cc1C=Nc1ccc(Br)cc1 | . | 7.1 | . | . | CHO-K1 ctr=.;KCNQ1 pot spec=31;KCNQ2 pot conf=16;Kir21 spec=.;KCNQ2 W236L MoA=.
CC(C)c1csc(CN2CCC(N3CCC(C(=O)N4CCOCC4)CC3)CC2)n1 | . | / | / | /
O=C(OCc1nnc(-c2ccccc2)o1)c1ccc(-n2cnnn2)cc1 | . | . | / | /
CC(=O)c1cccc(NC(=O)CNC(=O)c2sc3ccccc3c2Cl)c1 | . | / | / | /
C(#Cc1ccccc1)CN1CCN(c2ccccn2)CC1 | . | . | / | /
O=C(COc1ccc2c(c1)OCO2)Nc1ccccc1F | . | / | / | /
CC(=O)Nc1ccc(S(=O)(=O)N(C)CC(=O)OC(C)C(=O)NC2CCCCC2)cc1 (configuration not stated) | . | . | / | /
COc1ccccc1CNC(=O)[C@H](C)NC(=O)C1CCN(C(=O)[C@@H](N)CC(C)C)CC1 | . | . | / | /
C=CCOn1c(-n2nc(C)cc2C)nc2ccccc2c1=O | . | / | / | /
O=C(CC(=O)c1cc(Cl)ccc1O)c1ccccc1 | . | 5.3 | . | 130% | CHO-K1 ctr=.;KCNQ1 pot spec=.;KCNQ2 pot conf=.;Kir21 spec=.;KCNQ2 W236L MoA=.
Cc1ccc(C(C)C)cc1S(=O)(=O)NCc1ccccn1 | . | / | 67% | .
COC(=O)c1cc(OC)c(OC)cc1NC(=O)c1csc(C)c1 | . | / | / | /
CCCCCCCC(=O)N/N=C/c1ccc(Br)cc1 | . | . | / | /
CCOc1cc(C)c(Cl)cc1S(=O)(=O)NCc1ccc2c(c1)OCO2 | . | / | 68% | .
Cc1ccc(C)c(NC(=O)CSc2nc3nc(-c4cccs4)cc(C(F)(F)F)c3c(=O)[nH]2)c1 | . | 6.4 | . | . | CHO-K1 ctr=.;KCNQ1 pot spec=34;KCNQ2 pot conf=.;Kir21 spec=.
Cc1nn(C)cc1NC(=O)CC12CC3CC(CC(C3)C1)C2 | . | . | / | /
c1ccc2c(c1)nc(NCc1ccc3c(c1)OCO3)n2CCN1CCOCC1 | . | / | / | /
COc1ccccc1C(=O)Nc1nnc(-c2ccc(F)cc2)s1 | . | / | / | /
Cc1ccccc1/C(N)=N/OC(=O)c1cccs1 | . | . | / | /
Cc1nn(-c2ccccc2)c(Cl)c1/C=N/NC(=O)c1[nH]ncc1Br | . | . | / | /

Screening data deposited in PubChem by Johns Hopkins Ion Channel Center.
